Here are results for seven compounds from the supplement of paper PMC12297408.

Counter-ions that a name gives are not always drawn.

The first assay deals with Plasmodium falciparum NF54/iGP1_RE9H ulg8 stage V gametocytes. Put plainly: gametocyte viability (luciferase signal relative to DMSO control) (% of DMSO control); higher = less gametocytocidal activity, active = 50 or less. Conditions: concentration: 1 µM; exposure time: 72 h. How it is done:
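Synchronous P. falciparum NF54/iGP1_RE9H ulg8 mature stage V gametocytes (day 12) were exposed to Cayman Epigenetics Screening Library compounds at 10 µM or 1 µM for 72 h at 37 °C. Viability was read as RE9H luciferase bioluminescence, normalised to DMSO plate controls (100%); 50 µM methylene blue was the positive control.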
Turning to `Cc1sc2c(c1C)C(c1ccc(Cl)cc1)=NC(CC(=O)O)c1nnc(C)n1-2` (single isomer, unassigned; (+)) [(+)-JQ1 (free acid)], the gametocyte viability was 85.8 (inactive).

With `CN(C)NC(=O)CCC(=O)O` [Daminozide], the gametocyte viability was 95.2 (inactive).

Consider `C[S+]([O-])CCCCN=C=S` (centres undefined) [Sulforaphane], for which the gametocyte viability is 99.8 (inactive).

In the case of `Cc1sc2c(c1C)C(c1ccc(Cl)cc1)=N[C@@H](CC(N)=O)c1nnc(C)n1-2`, the gametocyte viability was 90.9 (inactive).

As to `COc1cc(C(=O)N2CC[C@@H](O)[C@@H](N)C2)cc2nc(-c3cc4ccccc4n3CC3CC3)n(C)c12` [GSK484 (hydrochloride)], the gametocyte viability is 94.7 (inactive).

For the compound `CC1=CC(=O)c2c(O)cccc2C1=O` [Plumbagin], the gametocyte viability is 71.2 (inactive).

Regarding `N[C@@H]1C[C@H]1c1ccccc1` [Tranylcypromine (hydrochloride)], the gametocyte viability was 91.7 (inactive).

The same assay, now with this note: concentration: 10 µM; exposure time: 72 h.
With `Cc1sc2c(c1C)C(c1ccc(Cl)cc1)=NC(CC(=O)O)c1nnc(C)n1-2` (single isomer, unassigned; (+)) [(+)-JQ1 (free acid)], the gametocyte viability was 88.2 (inactive).

As to `CN(C)NC(=O)CCC(=O)O` [Daminozide], the gametocyte viability was 88.8 (inactive).

Take `C[S+]([O-])CCCCN=C=S` (centres undefined) [Sulforaphane]: the gametocyte viability was 96.2 (inactive).

On to `Cc1sc2c(c1C)C(c1ccc(Cl)cc1)=N[C@@H](CC(N)=O)c1nnc(C)n1-2`, for which the gametocyte viability was 93.5 (inactive).

Take `COc1cc(C(=O)N2CC[C@@H](O)[C@@H](N)C2)cc2nc(-c3cc4ccccc4n3CC3CC3)n(C)c12` [GSK484 (hydrochloride)]: the gametocyte viability was 41.8 (active).

In the case of `CC1=CC(=O)c2c(O)cccc2C1=O` [Plumbagin], the gametocyte viability is 16.7 (active).

Turning to `N[C@@H]1C[C@H]1c1ccccc1` [Tranylcypromine (hydrochloride)], the gametocyte viability is 91.4 (inactive).
